Measured values from PubChem BioAssay (NCATS).
Where “and” joins values, the source holds several entries; their conditions need not be identical. Equal values may be shown once. Results filed as inconclusive are left out. Calls of active or inactive are those of the source. Unless noted, the call rests on the fitted dose curve; in most records, active means well fitted curve in the direction sought with a large enough effect; inconclusive means small, poorly fitted or top-dose-only effect, or another doubt; inactive means no such curve, though single readings can be large; an effect the other way counts as inactive or inconclusive.

Key:
[1] = qHTS for Activators of Parkin Expression: LOPAC Validation Assay (FLuc Reporter) (AID 720573;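 further: 0% = DMSO and 100% = positive control compounds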)
Summary of the method: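 A neuronal cell line harbouring FLuc and NLuc reporters behind the Parkin promoter was exposed to compounds for 24 h. Firefly luciferase signal, measured after 10 min with detection reagent, was scaled to DMSO and positive-control wells.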

[2] = biological target: T1, Hexokinase-4 (Homo sapiens) + Glucokinase regulatory protein (Homo sapiens) (UniProt P35557+Q14397); assay: qHTS assay for inhibitors of recombinant human GCK-GKRP interaction: Diaphorase-coupled assay (AID 743205)
Summary of the method: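 Inhibitors of the GCK–GKRP complex relieve GKRP suppression of GCK, detected through a G6PDH–diaphorase cascade reducing resazurin. Human GST-GCK and FLAG-GKRP are used at 10 nM with 5 mM glucose and 0.4 mM ATP.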

[3] = biological target: T1, Hexokinase-4 (Homo sapiens) + Glucokinase regulatory protein (Homo sapiens); assay: qHTS assay for inhibitors of recombinant human GCK-GKRP interaction: ADP-Glo assay (AID 743206);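 further: plate controls were DMSO plus enzyme for no effect and no enzyme for full effect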
Summary of the method: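 GST-GCK and FLAG-GKRP (15 nM each in the dispensed mix, with 2 uM S6P) react with 0.4 mM ATP and 5 mM glucose (final) in Hepes pH 7.6 for 60 min at room temperature. ADP is measured by ADP-Glo luminescence.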

[4] = biological target: T1, Hexokinase-4 (Homo sapiens) + Glucokinase regulatory protein (Homo sapiens); assay: qHTS assay for inhibitors of recombinant human GCK-GKRP interaction: HTRF assay (AID 743207); further: potency means the concentration at half of the fitted maximal effect
Summary of the method: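 Steps: dispense GCK–GKRP complex (5 nM each, GST- and FLAG-tagged) with 2 uM S6P; pin in compounds; add XL665/Eu-cryptate-labelled antibodies; incubate 60 min at room temperature; read time-resolved FRET at 665 and 615 nm.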

[5] = qHTS assay for small molecule agonists of the antioxidant response element (ARE) signaling pathway measured by Nrf2-dependant transcriptional activity - cell viability counter screen (AID 720653; active means well fitted curve in the direction sought with a large enough effect in the repeat runs; an effect the other way counts as inactive or inconclusive; further: on the % scale 0 is the no-effect control and ±100 the full control effect); settings: ARE-bla HepG2 viability, CellTiter-Glo ATP luminescence, 16 h; max response: active compounds read low
Summary of the method: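 ARE-bla HepG2 cells (2,000/well) rested 5 hrs at 37C/5% CO2, then exposed to compounds in DMSO for 16 hrs. Viability was read in the same wells as intracellular ATP by luminescence, 30 min at room temperature after reagent addition.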

[6] = qHTS assay for cell viability of the p53RE-bla HCT-116 cell line (AID 743292); further: on the % scale 0 is the no-effect control and ±100 the full control effect; nearly all actives have a fitted effect of over 55% in size
Summary of the method: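 After plating at 4,000 cells per well and a 5 h rest at 37 C, HCT-116 cells carrying p53RE-bla received test chemicals in DMSO. Sixteen hours later at 37 C, CellTiter-Glo was added and luminescence recorded following 30 min at room temperature.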

[7] = qHTS Assay for Identifying Gametocytocidal Compounds (AID 743244);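 further: on the % scale 0 is the no-effect control and ±100 the full control effect; actives lower the fluorescent signal which means gametocytes are killed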; settings: P. falciparum 3D7 stage III-V gametocytes, alamarBlue, 72 h; max response: active compounds read low
Summary of the method: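 P. falciparum 3D7 stage III–V gametocytes (20,000 cells/well) were exposed to compounds for 72 h at 37 °C, 5% CO2. AlamarBlue was then added for 24 h; decreased resorufin fluorescence (Ex 525/Em 598 nm) indicated loss of viability.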

T1 sequence (P35557 whole entry, looked up): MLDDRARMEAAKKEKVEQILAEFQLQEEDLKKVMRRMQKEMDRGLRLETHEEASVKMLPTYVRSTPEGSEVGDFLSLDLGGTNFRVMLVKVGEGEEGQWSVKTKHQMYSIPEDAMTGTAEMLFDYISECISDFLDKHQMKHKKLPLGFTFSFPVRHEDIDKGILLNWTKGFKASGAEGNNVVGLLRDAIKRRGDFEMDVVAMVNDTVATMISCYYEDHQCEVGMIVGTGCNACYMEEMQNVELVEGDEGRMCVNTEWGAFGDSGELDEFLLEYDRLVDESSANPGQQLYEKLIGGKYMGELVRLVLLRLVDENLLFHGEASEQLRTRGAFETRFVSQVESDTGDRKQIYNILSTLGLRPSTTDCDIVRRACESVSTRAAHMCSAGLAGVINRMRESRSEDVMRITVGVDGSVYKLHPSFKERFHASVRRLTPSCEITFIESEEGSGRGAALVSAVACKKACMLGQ
T1 sequence (Q14397 whole entry, looked up): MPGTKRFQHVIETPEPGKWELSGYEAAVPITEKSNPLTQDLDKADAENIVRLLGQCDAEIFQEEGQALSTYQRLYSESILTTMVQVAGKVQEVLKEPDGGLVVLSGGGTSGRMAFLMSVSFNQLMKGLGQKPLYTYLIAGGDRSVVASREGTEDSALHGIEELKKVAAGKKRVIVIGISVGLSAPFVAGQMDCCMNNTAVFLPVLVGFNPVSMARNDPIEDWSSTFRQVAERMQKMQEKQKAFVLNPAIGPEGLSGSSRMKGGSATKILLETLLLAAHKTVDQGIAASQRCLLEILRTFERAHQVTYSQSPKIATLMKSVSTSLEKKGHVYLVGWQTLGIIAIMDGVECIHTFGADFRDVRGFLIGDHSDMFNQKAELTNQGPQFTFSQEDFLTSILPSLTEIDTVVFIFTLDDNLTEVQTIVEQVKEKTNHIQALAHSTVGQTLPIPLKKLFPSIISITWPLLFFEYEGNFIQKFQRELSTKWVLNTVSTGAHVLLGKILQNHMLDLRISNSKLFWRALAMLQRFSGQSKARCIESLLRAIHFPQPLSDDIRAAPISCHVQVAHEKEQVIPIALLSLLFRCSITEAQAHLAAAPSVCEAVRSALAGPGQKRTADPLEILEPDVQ

NC(N)=NC(=O)c1nc(Cl)c(N2CCCCCC2)nc1N
inactive: Potency [1] | outcome [2] | Potency [3] | Potency [4]

Clc1ccc(N2CCN(Cc3c[nH]c4ncccc34)CC2)cc1
inactive: Potency [1] | outcome [2] | Potency [3] | Potency [4]

C[N+](C)(C)CC(=O)[O-]
inactive: Potency [1] | outcome [2] | Potency [3] | Potency [4]

O=C(c1ccc(Cl)cc1)N1CCN(c2ccc([N+](=O)[O-])c3ncccc23)CC1
inactive: Potency [1] | outcome [2] | Potency [3]

Oc1ccc(C2CNCc3sccc32)cc1O (centres undefined)
inactive: Potency [1] | outcome [2] | Potency [3]

CN(C)CCC(c1ccc(Cl)cc1)c1ccccn1 (centres undefined)
inactive: Potency [1] | max response [5] -2.73% | outcome [2] | Potency [3] | Potency [4] | Potency [6]

C[N+]1(C)CCC(OC(=O)C(c2ccccc2)c2ccccc2)CC1
inactive: Potency [1] | outcome [2] | Potency [3]

N#C/C(=C\c1ccc(-c2cc(Cl)ccc2Cl)o1)C(=O)Nc1cccc2ncccc12
inactive: Potency [1] | outcome [2] | Potency [3]

CC1(C)CCC=[N+]1[O-]
inactive: Potency [1] | outcome [2] | Potency [3] | Potency [4]

CC(C)ON([C@@H](C(=O)NO)C(C)C)S(=O)(=O)c1ccc(-c2ccccc2)cc1
inactive: Potency [1] | outcome [2] | Potency [3] | Potency [4]

CN1[C@@H](CC(=O)c2ccccc2)CCC[C@H]1C[C@H](O)c1ccccc1
inactive: Potency [1] | outcome [2] | Potency [3] | Potency [4]

CCOC(=O)N1CCN(/[N+]([O-])=N/Oc2ccc([N+](=O)[O-])cc2[N+](=O)[O-])CC1
inactive: Potency [1] | outcome [2] | Potency [3] | Potency [4]

O=C(O)CNC(=O)C(CS)Cc1ccccc1 (centres undefined)
inactive: Potency [1] | outcome [2] | Potency [3] | Potency [4]

CCCC1(C)C(C#N)(C#N)C1(C#N)C#N
inactive: Potency [1] | outcome [2] | Potency [3] | Potency [4]

CCCCCCCC/C=C\CCCCCCCC(=O)NCCO
inactive: Potency [1] | outcome [2] | Potency [3]

COc1ccc2c(c1)CCC1C2CC[C@@]2(C)C1CC[C@@H]2NCCCCCCN1C(=O)CCC1=O (some centres undefined)
inactive: Potency [1] | outcome [2] | Potency [3]

CN1CCC[C@H]1c1cccnc1
inactive: Potency [1] | max response [5] -4.29% and -4.16% | outcome [2] | Potency [3] | Potency [4] | Potency [6]

NS(=O)(=O)C#Cc1ccccc1
inactive: Potency [1] | outcome [2] | Potency [3]

NC[C@@H]1O[C@H](C23CC4CC(CC(C4)C2)C3)Cc2c1ccc(O)c2O
inactive: Potency [1] | outcome [2] | Potency [3] | Potency [4]

OCC1O[C@H]([S-])[C@H](O)[C@@H](O)[C@@H]1O.[Au+] (some centres undefined)
active: Potency [4] 15.8 µM
inactive: Potency [1] | outcome [2] | Potency [3]

COc1cc2nc(N3CCN(C(=O)OCc4ccccc4)C(C(=O)NC(C)(C)C)C3)nc(N)c2cc1OC (centres undefined)
inactive: Potency [1] | outcome [2] | Potency [3] | Potency [4]

CN=c1nc(-c2ccccc2)n(-c2ccccc2)s1
inactive: Potency [1] | outcome [2] | Potency [3] | Potency [4]

CCCCC/C=C\CC(O)/C=C/c1cccc(CC(O)CCCCO)n1 (centres undefined)
inactive: Potency [1] | outcome [2] | Potency [3] | Potency [4]

C=C[C@H]1CN2CC[C@@H]1C[C@@H]2[C@@H](O)c1ccnc2ccc(OC)cc12
inactive: Potency [1] | outcome [2] | Potency [3] | Potency [4]

O=C(Nc1ccccc1)c1cc([N+](=O)[O-])ccc1Cl
inactive: Potency [1] | max response [5] -18.4% | outcome [2] | Potency [3] | Potency [4] | max response [7] -5.62% | Potency [6]

COc1cc(SC)ccc1C(=O)N1CCC(Cc2ccccc2)CC1
inactive: Potency [1] | outcome [2] | Potency [3]

CC(COc1ccc(/C=C/c2ccccc2)cc1)[N+](C)(C)C (centres undefined)
inactive: Potency [1] | outcome [2] | Potency [3] | Potency [4]

O=C(/C=C/c1ccc(O)cc1)c1ccc(O)cc1O
inactive: Potency [1] | outcome [2] | Potency [3]

CCCn1c(=O)c2[nH]c(-c3ccc(OCC(=O)NCCN)cc3)nc2n(CCC)c1=O
inactive: Potency [1] | outcome [2] | Potency [3]

C[C@@H](CN1CCC(Cc2ccccc2)CC1)[C@@H](O)c1ccc(O)cc1
inactive: Potency [1] | outcome [2] | Potency [3] | Potency [4]

CSc1nc(N)c2ncn([C@@H]3O[C@H](COP(=O)(O)OP(=O)(O)OP(=O)(O)O)[C@@H](O)[C@H]3O)c2n1
inactive: Potency [1] | outcome [2] | Potency [3] | Potency [4]

CNc1ncnc2c1ncn2[C@@H]1O[C@H](CO)[C@@H](O)[C@H]1O
inactive: Potency [1] | outcome [2] | Potency [3] | Potency [4]

CC(N)C(=O)OC(C)(C)Cc1ccc(Cl)cc1 (centres undefined)
inactive: Potency [1] | outcome [2] | Potency [3]

CC(C)NCC(O)COc1cccc2ccccc12 (centres undefined)
inactive: Potency [1] | max response [5] -11.2% and -5.42% | outcome [2] | Potency [3] | Potency [4] | Potency [6]

CN1CCc2cc(O)c(O)cc2C(c2ccccc2)C1 (centres undefined)
inactive: Potency [1] | outcome [2] | Potency [3] | Potency [4]

N#C/C(=C\c1ccc(O)c(O)c1)C(=O)NCCCc1ccccc1
inactive: Potency [1] | outcome [2] | Potency [3]

Clc1ccc(N2CCN(Cc3cc4ccccn4n3)CC2)cc1
inactive: Potency [1] | outcome [2] | Potency [3]
